# Only some compounds are listed: those with a hit (about 2.9% of all), similar ones and a draw of the others.
# ZTA counter: ZTA (EBV) inhibition in EBNA-1 counter-screen. P03206. ZTA-DNA binding, fluorescence polarization. inhibition, % at 11 µM. 320,000 compounds, 0.15% hits; in the data active means inhibition above about 33%
# Target sequence (P03206 whole entry, looked up): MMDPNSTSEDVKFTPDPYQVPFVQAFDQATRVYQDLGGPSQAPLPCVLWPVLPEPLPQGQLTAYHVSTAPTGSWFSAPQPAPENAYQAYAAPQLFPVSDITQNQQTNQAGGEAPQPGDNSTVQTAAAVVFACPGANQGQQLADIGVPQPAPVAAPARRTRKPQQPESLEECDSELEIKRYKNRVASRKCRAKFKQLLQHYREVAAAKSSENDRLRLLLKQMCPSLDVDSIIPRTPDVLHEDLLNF
# rCAG binder: binders of r(CAG) RNA repeats, primary screen, biochemical, fluorescence. r(CAG) RNA repeat, TO-PRO-1 dye displacement fluorescence. AID 651821, 2012. inhibition, % at 3 µM. 370,000 compounds, 1.3% hits;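 active means inhibition above the plate cutoff, the mean of all test compounds on that plate plus 3 SD, cut at about 35% in these data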;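 further: 0% = DMSO alone and 100% = 100 µM mitoxantrone as full dye displacement; higher means more dye released from RNA so lower well fluorescence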
# PAFAH2 inh: PAFAH2 enzyme inhibitors, primary screen, biochemical, fluorescence polarization, human | recombinant PAFAH2, FP-rhodamine activity probe | inhibition, % at 3.39 µM | 340,000 compounds, 0.99% hits;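 active means inhibition above the mean over all tested compounds plus 3 SD, cut at about 30% in these data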;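 further: inhibitors block probe labeling of enzyme so polarization drops; 0% = enzyme with DMSO and 100% = wells lacking PAFAH2 protein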
# PAFAH1B3 inh: PAFAH1B3 enzyme inhibitors, primary screen, biochemical, fluorescence polarization, human. recombinant PAFAH1B3, FP-rhodamine probe. inhibition, % at 3.39 µM. Platelet-activating factor acetylhydrolase IB subunit alpha1 (Homo sapiens), Q15102. 340,000 compounds, 0.28% hits;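 active means inhibition above the screen-wide average of all tested compounds plus 3 SD, cut at about 25% in these data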;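 further: 0% = enzyme with DMSO only and 100% = wells lacking PAFAH1B3 protein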
# Target sequence (Q15102 whole entry, looked up): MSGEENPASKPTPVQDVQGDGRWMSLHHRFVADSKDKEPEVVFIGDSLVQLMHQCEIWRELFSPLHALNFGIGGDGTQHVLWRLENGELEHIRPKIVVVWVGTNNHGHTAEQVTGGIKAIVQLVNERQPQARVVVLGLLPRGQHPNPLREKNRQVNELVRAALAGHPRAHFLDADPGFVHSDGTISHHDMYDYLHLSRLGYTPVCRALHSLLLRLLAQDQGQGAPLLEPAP
# EBNA-1 inh: EBNA-1 DNA-binding inhibitors, primary screen, biochemical, fluorescence polarization; AID 1950, 2009; 300,000 compounds, 0.34% hits; inhibition, % at 14.8 µM; in the data active means inhibition above about 28%
# PAFAH1B2 FP inh: PAFAH1B2 enzyme inhibitors, primary screen, biochemical, fluorescence polarization, human; Platelet-activating factor acetylhydrolase IB subunit alpha2 (Homo sapiens), P68402; recombinant PAFAH1B2, FP-rhodamine activity probe; inhibition, % at 3.39 µM; 340,000 compounds, 1.2% hits;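 active means inhibition above the mean of all tested compounds plus 3 SD, cut at about 24% in these data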;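 further: 0% = enzyme with DMSO and 100% = wells lacking PAFAH1B2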
# rCAG bind conf: small molecules binding CAG repeat RNA – biochemical, fluorescence, confirmation | shares compounds with rCAG binder | r(CAG) RNA repeat, TO-PRO-1 dye displacement fluorescence | inhibition, % at 3 µM | 4,300 compounds, 70% hits | AID 652065, 2013;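 active means inhibition above a per-plate cutoff, the mean inhibition of sample wells plus 3 SD, cut at about 35% in these data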;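 further: loss of TO-PRO-1 fluorescence as compound displaces dye from 1x1 AA loop RNA; 0% = DMSO only wells and 100% = 100 µM mitoxantrone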
# dCAG dye counter: displacement of TO-PRO-1 from CAG DNA duplex, counter-screen for rCAG RNA repeat binder project, biochemical, fluorescence, TO-PRO-1 dye, d(CAG) DNA oligo; shares compounds with rCAG binder; d(CAG) DNA oligo TO-PRO-1 dye displacement; inhibition, % at 3 µM; 4,300 compounds, 94% hits; AID 652068, 2013;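 active means inhibition above its plate's cutoff, the mean test-well inhibition plus 3 SD, cut at about 4.8% in these data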;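 further: 0% = DNA dye mix with DMSO and 100% = 100 µM mitoxantrone; hits displace the dye from DNA and so lower well fluorescence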
# dCAG dye DR: inhibitors of DNA CAG/GTC TO-PRO-1 complex, dose response, counter-screen for rCAG RNA repeat binder project, biochemical, fluorescence, TO-PRO-1 dye | shares compounds with rCAG binder | 250 compounds, 20% hits | IC50, µM | DNA CAG/GTC duplex TO-PRO-1 dye displacement fluorescence; in the data active means IC50 below about 10 µM
# * marks the source's active call; other numbers are inactive results; i = inactive; . = no result given.
SMILES,ZTA counter,rCAG binder,PAFAH2 inh,PAFAH1B3 inh,EBNA-1 inh,PAFAH1B2 FP inh,rCAG bind conf,dCAG dye counter,others
COC(=O)[C@H](C(C)C)N(CCCc1cn(Cc2ccc(C)cc2)nn1)S(=O)(=O)c1ccccc1Br,.,4,.,.,.,.,.,.,
O=C(O)c1ccc(NC(=O)c2ccc(Cl)cc2)c(NC(=O)c2ccc(Cl)cc2)c1,-3,71*,-1,0,17,6,59*,23*,
CC(=O)Nc1ccc(S(=O)(=O)Nc2nc3ccccc3nc2Nc2cccc(S(N)(=O)=O)c2)cc1,3,52*,12,16,-3,6,37*,7.6*,
COC(=O)[C@H](CC(C)C)N(Cc1cn(CC2CCCCC2)nn1)S(=O)(=O)c1ccccc1Br,.,4,.,.,.,.,.,.,
CC(=O)Nc1ccc(NC(=O)C(C)OC(=O)C(C)SCC(=O)Nc2ccc(F)cc2)cc1 (stereo not drawn),-8,-2,4,6,-12,-1,.,.,
O=C(COC(=O)CCN1C(=O)/C(=C\C=C\c2ccccc2)SC1=S)Nc1cc(F)ccc1F,1,38*,14,-1,-9,-2,28,14*,
COc1ccc(Cc2nnc(NC(=O)Nc3cccc(OC)c3)s2)cc1,4,42*,-3,-1,10,-3,40*,17*,
NC(=O)c1ccc(NC(=O)COC(=O)/C=C/c2cccs2)cc1,-7,-3,17,6,-3,1,.,.,
O=C(O)c1ccc(NC(=S)NC(=O)c2cccc(COc3ccccc3)c2)cc1,-24,48*,-9,-12,-4,-1,49*,16*,
N#Cc1c(-c2ccco2)nc(SCC(=O)Nc2cccc(Cl)c2)[nH]c1=O,3,72*,-7,2,-5,2,72*,27*,dCAG dye DR=i
Cc1cc(NS(=O)(=O)c2ccc(NC(=O)COc3ccc(Cl)cc3Cl)cc2)no1,12,55*,-2,2,15,-10,42*,12*,
C=CCN1[C@@H](CC(C)C)COc2cccc(N3CCCC3)c2S1(=O)=O,.,1,.,.,.,.,.,.,
COC(=O)C12CCCN1C1C(=O)N(Cc3ccc(C(N)=O)cc3)CC1C2 (stereo not drawn),.,5,.,.,.,.,.,.,
C=CCNC(=O)/C=C/c1cccs1,1,0,8,1,8,7,.,.,
O=c1nc2c(O)cccn2c2c1c(=O)[nH]c1ccccc12,.,40*,29,15,.,13,2,-1,
Cc1ccccc1S(=O)(=O)N1[C@@H](c2ccc(Br)cc2)C(C(=O)O)=CC[C@H]1c1ccc(Cl)cc1,.,88*,5,-5,.,84*,84*,57*,
Cc1cc(C)c(S(=O)(=O)Nc2cc(SCC(=O)O)c(O)c3ccccc23)cc1C,0,.,.,.,0,.,.,.,
Oc1ccc(Br)cc1-c1cc(-c2ccccc2)n[nH]1,15,27,-15,-10,16,-3,.,.,
COc1cccc(NC(=O)Nc2nnc(Cc3ccccc3)s2)c1,0,41*,-6,0,-5,-7,22,15*,
CC1CCc2c(sc(NC(=O)/C=C/c3cccs3)c2C(=O)O)C1 (stereo not drawn),-3,46*,14,3,3,14,66*,26*,
CC[n+]1c(C)cc(C)n1-c1ccccc1,17,-5,4,3,15,-3,.,.,
O=C(O)/C=C/c1ccc(S(=O)(=O)Nc2ccc(OCc3ccccc3)cc2)cc1,7,52*,2,1,8,5,30,6.8*,
CC(=O)Nc1ccc(C(=O)OCC(=O)NCc2ccc(Cl)cc2)cc1,4,.,.,.,-4,.,.,.,
CCC(=O)N(Cc1ccccc1)c1ccccc1C(=O)Nc1cc(OC)ccc1OC,.,-1,.,.,.,.,.,.,
CC(C)c1ccc(C2c3[nH]c4ccccc4c3C[C@H]3C(=O)N(c4ccccc4C(=O)N4CCC[C@H]4C(=O)O)C(=O)N23)cc1 (stereo partly drawn),24,46*,5,2,-1,3,70*,27*,dCAG dye DR=i
SMILES,ZTA counter,rCAG binder,PAFAH2 inh,PAFAH1B3 inh,EBNA-1 inh,PAFAH1B2 FP inh,rCAG bind conf,dCAG dye counter,others
Cc1c(CCC(=O)O)c(=O)oc2cc3occ(-c4ccc(Br)cc4)c3cc12,15,37*,14,7,19,1,62*,24*,
C=CCSc1nnc(-c2ccccc2N=Cc2c(C)[nH]n(-c3ccccc3)c2=O)c(=O)[nH]1,2,41*,10,9,-5,-7,33,9.6*,
COc1ccc(NC(=O)c2c(NC(=O)CCC(=O)O)sc(-c3ccccc3)c2C)cc1,-14,50*,5,5,-5,3,57*,12*,dCAG dye DR=>30
CCn1c2ccccc2c2cc(NC(=O)CSc3nnc(-c4ccccc4)n3Cc3ccco3)ccc21,.,35*,.,.,.,.,27,15*,
COc1cccc([C@@H]2CC=C(C(=O)O)[C@H](c3ccc(F)cc3)N2S(=O)(=O)c2ccc(C)cc2)c1,-5,45*,-3,17,4,26*,37*,9.3*,
COC(=O)[C@]12C[C@H](CC(=O)NCCCN3CCCC3=O)C(=O)N(Cc3cccc4ccccc34)C1=C[C@H](COCc1ccccc1)O[C@@H]2C,.,7,.,.,.,.,.,.,
CC(C)NC(=O)C1(C)CN(S(C)(=O)=O)CC(=O)N1C1CCCCCC1 (stereo not drawn),.,1,.,.,.,.,.,.,
N#Cc1c(=O)c2nc(NCCCO)ncc2n2c(=O)c3ccccc3[nH]c12,-20,41*,7,8,-10,8,67*,26*,dCAG dye DR=5.4*
CN(CCO)c1cccc2c1S(=O)(=O)N(Cc1cn(Cc3ccc(F)cc3)nn1)Cc1ccccc1O2,.,-1,.,.,.,.,.,.,
Cc1oc2cc3oc(=O)c(CC(=O)O)c(C)c3cc2c1-c1ccccc1,8,47*,-13,5,14,0,39*,11*,
O=c1cc(-c2ccccc2)oc2ccc3ccccc3c12,.,5,.,.,.,.,.,.,
CCOC(=O)C1=C(C)NC(=O)NC1c1ccc(N(C)C)cc1 (stereo not drawn),.,7,-1,-4,.,-5,.,.,
C=CCN=C1NC(c2cccc(Cl)c2)C(C(=O)OC)=C(C)N1Cc1cccc(C(F)(F)F)c1 (stereo not drawn),.,5,.,.,.,.,.,.,
COc1ccc(-c2noc(C3CCCN(C(=O)Nc4cccc(C)c4)C3)n2)cc1 (stereo not drawn),.,7,.,.,.,.,.,.,
CCNC(=O)N1CCN(c2ccc(N3CCN(C(=O)NCC)[C@@H](C)C3)c(C)c2)[C@H](C)C1,.,0,.,.,.,.,.,.,

# Screening data deposited in PubChem BioAssay by The Scripps Research Institute Molecular Screening Center.
